These results are taken from PubChem BioAssay AID1347075 (National Center for Advancing Translational Sciences (NCATS), 2019).

SMILES strings stand for the structures. In all, about 400,000 compounds went through this assay and about 5,500 (1.4%) were called active. A call without a number means that no potency is given here. Inconclusive results (about 9%) are left out. This is one part of a sample in which actives are shown more often than they occur. Calls follow the shape of the dose curve; as a rule, active = well fitted cell-killing curve with a large enough effect; inconclusive = small, poorly fitted or top-dose-only effect, or effect the other way; inactive = flat fitted curve, though single readings scatter.
Potency is read from the fitted curve at half-maximal effect.

The assay can be described thus: qHTS assay for MDR1-selective chemotherapeutics: Primary screen using the parental adenocarcinoma cell KB-3-1. Also: nearly all actives have a fitted effect of over 60% in size. As to conditions: KB-3-1 viability, CellTiter-Glo ATP luminescence, 72 h; series mostly up to 46.1 µM. In a few lines: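 KB-3-1 parental drug-naive adenocarcinoma cells in DMEM/10% FBS, incubated 72 h at 37 C with pin-transferred compounds across a concentration series. Viability by CellTiter-Glo luminescence; concentration-response curves fitted after normalization.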
Background: In qHTS, concentration-response curves come from the screen itself.
`Brc1nc2ncnc(NCc3ccco3)c2[nH]1`: the Potency entry was “inactive”.
`COc1ccc(CCNC(=O)Nc2ccc3c(c2)c(=O)n(C)n3C)cc1OC`: the Potency result was “inactive”.
As for `COc1ccccc1CNC(=O)CS(=O)(=O)c1cccc2nsnc12`, the Potency entry is “inactive”.
As to `CCOC(=O)c1cccc(NC(=O)CCOc2ccccc2)c1`, the Potency result was “inactive”.
As for `CCOC(=O)c1ccc(N2C(=O)c3n[nH]c(C)c3C2c2ccc(O)c(OC)c2)cc1` (stereo not given), the Potency entry is “inactive”.
For `COc1ccc(-c2cc(NCc3ccc(F)cc3)n3cnnc3n2)cc1`, the Potency result was “inactive”.
`COc1cc(-c2c(-c3ccc4c(c3)OCO4)noc2C)ccc1F`: the Potency is 3.26 µM (active).
As to `COc1ccc(CCNS(=O)(=O)c2ccc(C(=O)NCc3ccco3)cc2)cc1OC`, the Potency entry was “inactive”.
As to `CCC(=O)N1CCc2cc(S(=O)(=O)NC(C(=O)Nc3ccc(C(C)=O)cc3)C(C)C)ccc21` (stereo not given), the Potency entry was “inactive”.
For `COc1ccc(-c2c(C)nn3c(N4CCC(C(=O)NCCC(C)C)CC4)cc(C)nc23)cc1OC`, the Potency entry is “inactive”.
For the compound `O=C(NCc1ccccc1Cl)c1cccn1-c1nnc(N2CCCCC2)s1`, the Potency entry is “inactive”.
Regarding `COC(=O)c1c(C)oc(C)c1S(=O)(=O)NCc1ccc(Cl)cc1`, the Potency result was “inactive”.
On to `Cc1ccc(F)cc1NC(=O)CCSc1nc(-c2ccco2)cc(C(F)(F)F)n1`, for which the Potency result was “inactive”.
Take `Cc1ccc2c(c1)c1c(c(=O)n(-c3ccccc3)c(=O)n1CC(=O)c1ccc(Cl)cc1)n2C`: the Potency entry was “inactive”.
Take `CCn1c(=O)c2cc(C(=O)NCCc3ccc(Cl)cc3)sc2c2ccccc21`: the Potency result is “inactive”.
For `Cc1cccc(N(C)C(=O)c2cc3c(=O)[nH]c4ccc(C)cc4c3s2)c1`, the Potency is 7.31 µM (active).
In the case of `CCOc1ccc(NC(=O)Cn2c(C)ccc(C#N)c2=O)cc1`, the Potency entry was “inactive”.
`COCCNc1ncnc2c1ncn2[C@H]1CN(Cc2ccc(OC)cc2)C[C@@H](CO)O1`: the Potency entry is “inactive”.
For the compound `Cc1csc(NCC(=O)c2c[nH]c3ccccc23)n1`, the Potency entry is “inactive”.
For `COc1ccc(NC(=O)c2ccc3nc(C(C)C)oc3c2)cc1OC`, the Potency result was “inactive”.
Take `CCn1c2ccccc2c2cc(NC(=O)COc3ccc(C)cc3C)ccc21`: the Potency entry was “inactive”.
With `CCCc1c(-c2ccccc2F)ncn1Cc1ccccc1OC` the figure was 20.6 µM (active); with `O=S1(=O)N=C(Oc2cccc(Br)c2)c2ccccc21`, “inactive”; with `Cc1ccc(C)c(N2CCN(C(=O)C3CCC(CNS(=O)(=O)c4cccs4)CC3)CC2)c1` (stereo not given), “inactive”.
For the compound `CCc1c(C)nc2c(-c3ccccc3)c(C)nn2c1Nc1ccc(NC(C)=O)cc1`, the Potency result is “inactive”.
Take `CCOc1ccccc1CNC(=O)C1CCCN(S(=O)(=O)c2ccc3c(ccn3C)c2)C1` (stereo not given): the Potency entry was “inactive”.
Turning to `O=C(CC1Oc2ccccc2NC1=O)NCc1ccc(F)cc1` (stereo not given), the Potency result is “inactive”.
To `COCCNc1nc(N)c([N+](=O)[O-])c(N2CCCCCC2)n1` belongs “inactive”; to `COc1ccc2c(CC(=O)N3CCc4cc(OC)c(OC)cc4C3)coc2c1`, “inactive”.
For `Cc1ccc(NC(=S)N(CCCN2CCCC2)Cc2cccn2Cc2ccc(Cl)cc2)cc1`, the Potency is 20.6 µM (active).
Consider `O=S(=O)(c1ccc2c(c1)OCCO2)N1CCc2ccccc21`, for which the Potency result is “inactive”.
For the compound `Nc1c(C(=O)NCc2ccccc2)nnn1Cc1cccc(Cl)c1`, the Potency is 20.6 µM (active).
For the compound `Cc1ccc(OCC(=O)Nc2ccc(Cl)c(-c3nc4ccccc4[nH]3)c2)cc1C`, the Potency entry was “inactive”.
Take `NC(=O)C1CCN(c2ncc(-c3ccc(Cl)cc3)s2)CC1`: the Potency entry was “inactive”.
As for `CCc1nn(CC(=O)N2CCN(c3ccc(Cl)cc3)CC2)c(=O)c2cc3occc3n12`, the Potency entry was “inactive”.
In the case of `COc1ccc(CC(=O)N2CC(=O)Nc3ccc(Br)cc3C2c2ccc(F)cc2)cc1OC` (stereo not given), the Potency entry was “inactive”.
On to `CCOc1ccccc1NC(=O)Cn1nnc(C(=O)Nc2ccc(C)c(C)c2)c1N`, for which the Potency entry is “inactive”.
For the compound `C=C1C=C(C(F)F)n2ncc(C(=O)NCCc3ccccc3OC)c2N1`, the Potency entry is “inactive”.
In the case of `COc1ccccc1C(=O)Nc1nc2nc(-c3ccccc3)cc(=O)n2[nH]1`, the Potency result is “inactive”.
For the compound `Clc1ccc2nc(-c3ccccc3)nc(C(Cl)Cl)c2c1`, the Potency is 3.26 µM (active).
`Cc1cccc(C)c1NC(=O)CCS(=O)(=O)c1cccc2nsnc12`: the Potency result was “inactive”.
To `CC(=O)Nc1ccc(Nc2c3ccccc3nc3ccccc23)cc1` belongs 4.61 µM (active).
Turning to `CC(=O)Cn1cnc2c(cnn2-c2ccccc2)c1=O`, the Potency entry is “inactive”.
In the case of `CCn1c(C(O)c2cc(OC)ccc2OC)nc2ccccc21` (stereo not given), the Potency entry is “inactive”.
Consider `Cc1ccc(OCCSc2nc(-c3cccs3)nc3cc(=O)[nH]n23)cc1Cl`, for which the Potency result is “inactive”.
`CCn1c(=O)c2ccccc2n(CC(=O)N2CCCc3ccccc32)c1=O`: the Potency result was “inactive”.
Regarding `COc1ccc(Nc2cc(=O)oc3ccccc23)cc1`, the Potency is 4.11 µM (active).
As for `O=C(Cn1c(=O)n(Cc2ccccc2)c(=O)c2sc3ccccc3c21)Nc1ccccc1F`, the Potency entry is “inactive”.
For the compound `COc1ccc(CN2CCc3nc(Nc4ccccc4)ncc3C2)c(OC)c1OC`, the Potency entry is “inactive”.
As to `COc1ccc(-n2nnc(-c3nsc(NC(=O)c4ccc(C)c(C)c4)n3)c2C)cc1Cl`, the Potency entry is “inactive”.
In the case of `CNC(=O)CN1C(=O)c2cccnc2Sc2ccccc21`, the Potency result is “inactive”.
For `COc1ccc(OC)c(NC(=O)Cn2c(=O)n(Cc3ccccc3)c(=O)c3ccccc32)c1`, the Potency entry was “inactive”.
Consider `CCOC(=O)CSC1=C(C#N)C(c2sccc2C)CC(=O)N1` (stereo not given), for which the Potency was 5.01 µM (active).
Regarding `COc1cc(NS(=O)(=O)c2ccc3ccccc3c2)c2ncccc2c1`, the Potency is 6.51 µM (active).
For `COc1ccc(NC(=O)c2ccco2)cc1NC(=O)COc1ccc(C)c(C)c1`, the Potency entry was “inactive”.
With `Cc1ccccc1NC(=O)Cn1cc(C(=O)c2cccs2)c2ccccc21` the entry was “inactive”.
To `Cc1cccc(-c2nc(SCC(=O)Nc3cc(C)on3)c3c(=O)n(C)c(=O)n(C)c3n2)c1` belongs “inactive”; to `COc1ccc(C2=Nn3c(nnc3-c3ccccc3OC)SC2)cc1OC1CCCC1`, 2.31 µM (active).
Regarding `CCCOc1ccc(NC(=O)CC2C(=O)N(C)C(=S)N2Cc2ccc3c(c2)OCO3)cc1` (stereo not given), the Potency was 18.4 µM (active).
As to `O=C(Cc1ccccc1)N/N=C/c1ccc(Cl)cc1Cl`, the Potency entry was “inactive”.
Regarding `Cc1ccc(-c2nc(=N)sn2Cc2ccccc2)cc1`, the Potency entry is “inactive”.
With `C[n+]1ccc(/C=C/c2c[nH]c3ccccc23)cc1`, the Potency was 1.16 µM (active).
Consider `S=c1[nH]c(=S)c2n[nH]nc2[nH]1`, for which the Potency entry is “inactive”.
Regarding `O=S(=O)(NCC(c1ccco1)N1CCOCC1)c1cc(F)ccc1F` (stereo not given), the Potency result is “inactive”.
Turning to `C=CCNC(=O)c1ccc2nc(-c3ccco3)c(-c3ccco3)nc2c1`, the Potency result is “inactive”.
